Screening results as filed in PubChem BioAssay.
Compounds with a hit are over-represented: about 21% of the library has one in this group of screens.
Pf growth 48h – P. falciparum growth inhibition at 48 hours (one generation). Potency, µM (top dose mostly 28.7 µM), most hits filed as inhibitors. 5.9% of 310,000 active. P. falciparum luciferase growth in erythrocytes, 48 h
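Parasite viability was followed by luminescence of a genomically integrated firefly luciferase. Cultures held 0.1% parasitemia at 2% hematocrit (final), incubated under 5% CO2 at 37 C.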
CHX counter – counter-screen hit for Shiga toxin inhibitors, cycloheximide | cell reporter, cycloheximide protein synthesis inhibition counterscreen | max response, % | 12% of 300,000 active | AID 2314; in the data active = max response mostly above about 13%, no sharp cut-off; inactive = mostly below about 14%; also: read at 38.3 µM for the half of the compounds with a filed dose
Shiga inhibitor – blocks Shiga toxin action in Vero cells | Vero cells, Shiga toxin protein synthesis inhibition reporter | inhibition, % at 38.7 µM | AID 2315 | 9.2% of 290,000 active; in the data active = inhibition mostly above about 28%, no sharp cut-off; inactive = mostly below about 43%
FBPA Giardia inh – blocks Giardia fructose-bisphosphate aldolase activity | Potency, µM (top dose mostly 59.6 µM), most hits filed as inhibitors | purified Giardia FBPA | 0.71% of 290,000 active | AID 2451; also: nearly all actives have a fitted effect of over 55% in size
Target sequence (A8B2U2 whole entry, looked up): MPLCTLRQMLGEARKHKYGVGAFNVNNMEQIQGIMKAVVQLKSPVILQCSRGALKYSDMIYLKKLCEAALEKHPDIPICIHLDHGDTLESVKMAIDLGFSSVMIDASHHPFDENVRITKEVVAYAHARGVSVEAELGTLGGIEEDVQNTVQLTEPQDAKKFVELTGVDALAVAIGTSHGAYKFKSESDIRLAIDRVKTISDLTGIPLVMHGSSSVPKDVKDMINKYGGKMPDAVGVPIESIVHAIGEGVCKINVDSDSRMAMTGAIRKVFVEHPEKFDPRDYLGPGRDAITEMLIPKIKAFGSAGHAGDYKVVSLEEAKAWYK
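40 nM FBPA preincubated 10 min at RT with compound (up to 57.5 uM final), then substrate plus GAPDH/TPI/NAD/arsenate coupling and diaphorase/resazurin added. Fluorescence read after 20 min at RT, 525/598 nm.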
NS1 inh – influenza NS1 inhibition; Potency, µM (doses to about 46.1 µM); AID 2326; 0.4% of 270,000 active; calls by dose curve; also: actives are rising curves; nearly all actives have a fitted effect of over 50% in size
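Compounds were scored for reversing the slow growth caused by influenza A NS1 in S. cerevisiae, measured by optical density at 600 nm. Assay medium contained 2% galactose at pH 6.0; NS1-free yeast of the same strain were the positive control.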
Pf growth 96h – P. falciparum growth inhibition at 96 hours. Potency, µM (top dose mostly 28.7 µM), hits mostly inhibitors. P. falciparum luciferase reporter growth, 96 h. 6.9% of 320,000 active
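Two parasite generations (96 h, 37 C, 5% CO2) of compound exposure in infected erythrocytes (0.05% parasitemia, 2% hematocrit). Luciferase-reporter P. falciparum; decreased luminescence indicates inhibited growth, aimed at apicoplast-acting delayed death.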
Each line names hits and unclear results; the compound was inactive in the other large screens. Unless noted, calls follow the shape of the dose curve; as a rule, active = well fitted curve in the direction sought with a large enough effect; inconclusive = small, poorly fitted or top-dose-only effect, or another doubt; inactive = no such curve, though single readings can be large; an effect the other way counts as inactive or inconclusive.

COc1cccc(N(C(=O)Cn2nnc3ccccc32)C(C(=O)NCc2ccco2)c2cccnc2)c1 (stereo not given)	Pf growth 48h 8.28µM (no result: Pf growth 96h)
Clc1ccc(-n2nnnc2CN2CCOCC2)cc1	none
Cc1cc(C(=O)COC(=O)c2cc(Cl)ccc2N)c(C)n1Cc1ccco1	CHX counter 91, Shiga inhibitor 119
O=C(NCCCOc1cccc(CN2CCCCC2)c1)c1ccc(Cl)c(Cl)c1	Pf growth 48h inconclusive, Pf growth 96h 2.3µM
COc1ccc(N(C(=O)c2snc(C(N)=O)c2N)C(C(=O)NC2CCCC2)c2ccc(OC)c(OC)c2)cc1 (stereo not given)	Pf growth 48h inconclusive, NS1 inh inconclusive
O=C(Nc1ccccc1)NC1CC2CCC(C1)N2 (stereo not given)	none
CCN(CC)CC(O)Cn1c2ccccc2c2ccccc21 (stereo not given)	Pf growth 48h inconclusive (no result: Pf growth 96h)
CCN(CC(=O)NCc1ccc(F)cc1)Cc1nc2cc(Cl)ccc2c(=O)[nH]1	Pf growth 48h inconclusive, NS1 inh inconclusive (no result: Pf growth 96h)
COc1ccc(Br)cc1-c1nc2c(c(=O)[nH]c(=O)n2Cc2ccccc2)n1C	none
COCC(COS(N)(=O)=O)Cc1ccccc1 (stereo not given)	Pf growth 96h inconclusive
Cc1ccc(S(=O)(=O)CC(=O)Nc2ncc([N+](=O)[O-])s2)cc1	none
COc1cccc(NC(=O)c2csc3c2CCCC3)c1	CHX counter 40, Shiga inhibitor 104
COc1ccc(S(=O)(=O)N2CCN(C3Cc4ccccc4C3)CC2)cc1	Pf growth 96h 10.4µM
CCc1nc2ccccc2n1CC(=O)OCC(=O)N(CC(C)C)c1c(N)n(Cc2ccccc2)c(=O)[nH]c1=O	none (no result: CHX counter, Shiga inhibitor, FBPA Giardia inh, NS1 inh)
N/C(=N\OC(=O)COc1ccccc1Cl)c1ccccn1	CHX counter 45, Shiga inhibitor 65
COc1ccc(S(=O)(=O)N(Cc2ccccc2)Cc2nc(-c3ccccc3)no2)cc1	Pf growth 48h 13.1µM (no result: Pf growth 96h)
CCN(CC)CCOC(=O)c1ccc(NC(=O)c2cn(-c3ccccc3)nc2-c2cccs2)cc1	Pf growth 48h inconclusive, Pf growth 96h inconclusive (no result: NS1 inh)
NC(=O)c1c(NC(=O)CN2CCCC2)sc2c1CCCC2	CHX counter 26, Shiga inhibitor 21, Pf growth 96h 12µM
O=C(CSc1nc2ccccc2s1)NCCOc1ccccc1	CHX counter 15
COc1cccc(-c2nc(C(N)=O)c3[nH]c(=O)n(-c4cccc(Cl)c4)c3n2)c1OC	Pf growth 48h 15µM, Pf growth 96h inconclusive
Nc1ncnc2c1ncn2[C@@H]1O[C@H](COP(=O)(O)OP(=O)(O)OP(=O)(O)O)[C@H]2OC3(O[C@H]21)C([N+](=O)[O-])=CC(=[N+]([O-])[O-])C=C3[N+](=O)[O-] (stereo not given in full)	none (no result: Pf growth 48h, NS1 inh, Pf growth 96h)
COc1ccc(NS(=O)(=O)c2cccc(C(=O)NCc3ccccc3CN3CCCC3)c2)cc1	Pf growth 48h 13µM, Pf growth 96h 13µM (no result: CHX counter, Shiga inhibitor, FBPA Giardia inh, NS1 inh)
COc1ccc(C)cc1NC(=S)NC12CN3CN(CN(C3)C1)C2	none
CC[C@@H](C)C(NC(=O)OC(C)(C)C)c1cn([C@@H](CCCCNC(=O)OC(C)(C)C)C(=O)N2CCN(C(=O)OC(C)(C)C)CC2)nn1 (stereo not given in full)	Pf growth 48h inconclusive, Pf growth 96h 4.15µM
Cc1cc(OCc2cc(C(=O)N(C)C(C)c3ccccn3)no2)cc(C)c1Cl (stereo not given)	CHX counter 41, Shiga inhibitor 102
O=S(=O)(NC1=NCCC1)c1ccc(F)cc1F	none
CCOc1ccc2nc(-c3ccc(OC)c(OC)c3)cc(C(=O)O)c2c1	none
O=C(CN1CCN(c2ccccc2O)CC1)Nc1ccc(S(=O)(=O)N2CCCCCC2)cc1	Pf growth 48h inconclusive, Pf growth 96h 10µM (no result: CHX counter, Shiga inhibitor, FBPA Giardia inh, NS1 inh)
CCC(c1ccccc1)c1nc(-c2ccccn2)no1 (stereo not given)	none
CCOC(=O)c1c(C)[nH]c(C2=NNC(=Nc3ccccc3OC)SC2)c1C	Pf growth 48h inconclusive, CHX counter 49.4, Shiga inhibitor 41.7, NS1 inh inconclusive, Pf growth 96h inconclusive
COCc1c(C(=O)N2CCN(c3ncccn3)CC2)oc2ccccc12	Pf growth 96h inconclusive (no result: CHX counter, Shiga inhibitor, FBPA Giardia inh, NS1 inh)
Cc1csc(=O)n1CC(=O)OCc1cccc2ccccc12	CHX counter 45, Shiga inhibitor 79
Cc1nn(-c2ccccc2)c(Cl)c1/C=N/Nc1nncc(=O)[nH]1	CHX counter 11.7
COc1cccc(C2=Nn3c(nnc3-c3cc(OC)ccc3OC)SC2)c1	none (no result: Pf growth 48h, NS1 inh, Pf growth 96h)
COc1cccc(CNC(=O)c2ccc(Cl)c(S(=O)(=O)N3CCOCC3)c2)c1	Pf growth 48h 8.3µM, Pf growth 96h 6.6µM (no result: CHX counter, Shiga inhibitor, FBPA Giardia inh, NS1 inh)
O=C(O)/C(=C\c1ccncc1)c1cccc2ccccc12	none (no result: Pf growth 48h, CHX counter, Shiga inhibitor, FBPA Giardia inh, Pf growth 96h)
NC(Cc1ccccc1)C(O)c1ccco1 (stereo not given)	none (no result: Pf growth 48h, NS1 inh, Pf growth 96h)
S=C(NCCc1ccncc1)Nc1cccc2ccccc12	none
Cc1ccc(C(=O)C2=C(O)C(=O)N(c3ncccn3)C2c2ccccc2F)o1 (stereo not given)	none (no result: FBPA Giardia inh)
COc1cccc(CNc2ccc(F)c([N+](=O)[O-])c2)c1O	CHX counter 30, Shiga inhibitor 47 (no result: NS1 inh)
CC(=O)N1c2ccc(S(=O)(=O)NCCC(=O)Nc3ccc(F)cc3C)cc2CC1C (stereo not given)	Pf growth 96h inconclusive
C/C(=N/NC(=O)C1CCCC1)c1ccc(NC(=O)C(F)(F)F)cc1	CHX counter 19, Pf growth 96h inconclusive (no result: FBPA Giardia inh)
C=C(C)COc1ccc(-c2ncnc(C(F)(F)F)c2-c2ccc(OC)cc2)c(O)c1	Pf growth 48h 1.7µM, Pf growth 96h 0.93µM
C=Cc1ccc([C@H]2N[C@@H](C(=O)O)CC[C@@H]2C)cc1	none (no result: Pf growth 48h, CHX counter, Shiga inhibitor, NS1 inh, Pf growth 96h)
CCCCn1c(N)c(N(CCOC)C(=O)CSCc2ccc(C)cc2)c(=O)[nH]c1=O	none (no result: CHX counter, Shiga inhibitor, FBPA Giardia inh, NS1 inh)
COCCN1Cc2cccc(C(=O)NC(C)CCc3ccco3)c2C1=O (stereo not given)	none (no result: NS1 inh)
O=C(NCc1ccccn1)Nc1cccc(F)c1	CHX counter 26, Shiga inhibitor 39
Cc1nn(CC(C)C)c(Cl)c1C(=O)N(c1ccc(Cl)cc1F)S(C)(=O)=O	none
C=CCn1c(-c2ccc(Cl)cc2)c[nH]c1=S	none
Cc1ccc(S(=O)(=O)Cn2nnnc2CN2CCCC3(CCCCC3)C2)cc1	Pf growth 48h 13µM (no result: Pf growth 96h)
O=C(COC(=O)C1C2CC3OC(=O)C1C3C2)Nc1cccc(C(F)(F)F)c1 (stereo not given)	none
CC(C)(C)c1ccc(O)c(CN(Cc2c(O)ccc3ccccc23)C2CCCCC2)c1	none (no result: Pf growth 48h, CHX counter, Shiga inhibitor, FBPA Giardia inh, Pf growth 96h)
Cc1ccc(NC(=S)N2CCCC2)cc1Cl	none (no result: FBPA Giardia inh)
O=C1CCC(C(=O)N2CCCC(N3CCN(c4cccc(C(F)(F)F)c4)CC3)C2)=NN1 (stereo not given)	none (no result: FBPA Giardia inh)
Cc1ccc(N2CC(C(=O)OCC(=O)c3ccc([N+](=O)[O-])cc3)CC2=O)cc1 (stereo not given)	Pf growth 96h inconclusive
CCOC(=O)N1CCN(C(=O)CSc2nnc(-c3cccc(OC)c3)o2)CC1	Pf growth 48h 9.28µM (no result: Pf growth 96h)
COc1ccc(NC(=O)CN2CCN(c3nc(-c4cccc(OC)c4)cs3)CC2)cc1	Pf growth 48h 8.3µM
